PubChem BioAssay (NCATS)
Where “and” joins values, the source holds several entries; their conditions need not be identical. Equal values may be shown once. Results filed as inconclusive are left out. Calls of active or inactive are those of the source. Unless noted, calls follow the shape of the dose curve; as a rule, active = well fitted curve in the direction sought with a large enough effect; inconclusive = small, poorly fitted or top-dose-only effect, or another doubt; inactive = no such curve, though single readings can be large; an effect the other way counts as inactive or inconclusive.

Legend:
[1] = Cell Viability - Hek293 (AID 427;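 active = compounds whose dose-response curve shows a full or clear partial loss of cell viability, called from curve shape rather than a numeric limit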;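 also: potency is read from the fitted curve at half-maximal effect; cells exposed to compound for 40 hours at 37 °C before reading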); conditions: qHTS
In short: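 Luminescent ATP read-out (CellTiter-Glo, 20 min RT) after 40 hr compound exposure at 37 °C in complete medium. Signal normalized to DMSO (basal) and 100 uM tamoxifen (100% inhibition); concentration-response fitted with the standard Hill equation to give AC50.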

[2] = Cell Viability - SK-N-SH (AID 435; calls by dose curve;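 also: potency is read from the fitted curve at half-maximal effect; compound exposure lasted 40 h at 37 °C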); conditions: SK-N-SH neuroblastoma cell viability qHTS
In short: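 SK-N-SH human neuroblastoma cells (1500/well) were exposed to compounds in complete medium for 40 h at 37 °C, and intracellular ATP was then measured by CellTiter-Glo luminescence. AC50 was taken from Hill fits, normalized to DMSO and 100 uM tamoxifen.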

[3] = Cell Viability - HUV-EC-C (AID 542); conditions: HUV-EC-C endothelial cell viability, qHTS; series mostly up to 92.2 µM; also: % is scaled to controls: 0 for no effect and ±100 for the full control effect; nearly all actives have a fitted effect of over 35% in size
In short: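 HUV-EC-C normal human vascular endothelial cells, 1000 cells/well, pre-incubated 5 hr at 37 °C, then exposed to compounds for 40 hr at 37 °C in complete medium. Viability measured as intracellular ATP by CellTiter-Glo luminescence; AC50 from Hill fits.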

[4] = Cell Viability - H-4-II-E (AID 543); conditions: H-4-II-E rat hepatoma viability; series mostly up to 92.2 µM; also: % is scaled to controls: 0 for no effect and ±100 for the full control effect; nearly all actives have a fitted effect of over 35% in size
In short: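 Rat hepatoma H-4-II-E cells (1500/well) were plated, incubated 5 hr at 37 °C, then exposed to compounds for 40 hr at 37 °C. Cellular ATP was read by CellTiter-Glo luminescence; AC50 came from Hill-equation fits of concentration-response data.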

[5] = Cell Viability - SH-SY5Y (AID 544); conditions: SH-SY5Y neuroblastoma cell viability; viability change, negative = cytotoxic: at 92.2 µM (top of the series);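 also: 0% = DMSO alone and -100% = 100 µM tamoxifen; nearly all actives have a fitted effect of over 55% in size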
In short: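 Human neuroblastoma SH-SY5Y cells (1500/well) in complete medium were exposed to compounds for 40 hr at 37 °C; intracellular ATP was then quantified by CellTiter-Glo luminescence after 20 min at room temperature. AC50 came from Hill-equation concentration-response fits.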

[6] = Cellular Toxicity (caspase-3) Renal Proximal Tubule (AID 667); conditions: renal proximal tubule cells; series mostly up to 91.7 µM;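 also: cells exposed to compound for 16 hours at 37 °C before detection; 0% = DMSO basal and 100% = 10 µM staurosporine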
In short: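 Primary rat proximal tubule cells, 1000/well, 5 h plating at 37 °C, then compound 16 h at 37 °C. Caspase-Glo 3/7 reagent, 1 h RT, luminescence. Normalized to DMSO (basal) and 10 uM staurosporine (100%); Hill-fit AC50.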

[7] = target: Cytochrome P450 3A4 (Homo sapiens) (UniProt P08684); experiment: qHTS Assay for Inhibitors and Substrates of Cytochrome P450 3A4 (AID 884); conditions: recombinant CYP3A4, Luciferin-PPXE luminescence; series mostly up to 57.1 µM; also: % is scaled to controls: 0 for no effect and ±100 for the full control effect; nearly all actives have a fitted effect of over 50% in size
In short: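 20 nM human CYP3A4 with 25 uM Luciferin-PPXE (at KM) in 200 mM KPO4, preincubated 10 min with compound; NADPH regeneration started a 60 min RT reaction. Luciferin detected by luminescence, normalized to 57 uM ketoconazole as full inhibition.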

[8] = MultiTox-Fluor Cytotoxicity Assay - LYMP1-002 - Dead Cells (AID 960); conditions: LYMP1-002 lymphoblastoid cells, dead-cell protease fluorescence; series mostly up to 46.1 µM;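 also: 0% = DMSO and 100% = tetraoctylammonium bromide; nearly all actives have a fitted effect of over 60% in size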
In short: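 Human lymphoblastoid cells (LYMP1-002), 2500/well in complete medium, were exposed to compounds for 16 hr at 37 C. Dead-cell protease activity was read as bis-AAF-R110 fluorescence (Ex/Em 485/520), normalized to DMSO and 15 uM tetraoctylammonium bromide; AC50 from Hill fits.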

[9] = Cell Viability - LYMP2-004 (AID 966); conditions: LYMP2-004 lymphoblastoid cell viability, qHTS; series mostly up to 92.2 µM;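 also: plate controls were DMSO only for no effect and tetraoctylammonium bromide control for full effect; nearly all actives have a fitted effect of over 65% in size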
In short: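 Human lymphoblastoid cells (2500/well) in complete medium were treated with compounds for 24 hr at 37 C, then intracellular ATP was measured by CellTiter-Glo luminescence. AC50 values came from Hill-equation fits of concentration-response data.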

[10] = Cell Viability - LYMP2-005 (AID 967); conditions: LYMP2-005 lymphoblastoid cell viability; series mostly up to 92.2 µM;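 also: plate controls were DMSO only for no effect and 92 µM tetraoctylammonium bromide control for full effect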
In short: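 CellTiter-Glo luminescence (cellular ATP) read-out; LYMP2-005 lymphoblastoid cells, 2500/well, 5 h pre-incubation, then 24 h compound exposure at 37 C in complete medium. Tetraoctylammonium bromide positive control; AC50 by standard Hill fit.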

[11] = Cell Viability - LYMP2-012 (AID 982); conditions: LYMP2-012 lymphoblastoid cell viability qHTS; series mostly up to 92.2 µM;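 also: cellular ATP by luciferase luminescence where a drop means cytotoxicity; cells exposed to compound for one day before reading; 0% = DMSO only and full loss = 92 µM tetraoctylammonium bromide; nearly all actives have a fitted effect of over 55% in size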
[12] = Cell Viability - LYMP2-018 (AID 985); conditions: LYMP2-018 lymphoblastoid cells, viability (qHTS); series mostly up to 92.2 µM;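 also: compound exposure lasted 24 hr at 37 °C; plate controls were DMSO only for no effect and tetraoctylammonium bromide at 92 µM for full effect; nearly all actives have a fitted effect of over 50% in size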
In short: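 Human lymphoblastoid cells (2500/well) were pre-incubated 5 hr at 37 C, then exposed to compounds for 24 hr at 37 C in complete medium. Viability was read as intracellular ATP by CellTiter-Glo luminescence; AC50 values came from Hill-equation fits.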

[13] = Cell Viability - LYMP1-002 - Assay at 40 hr (AID 994); conditions: LYMP1-002 lymphoblastoid cell viability; series mostly up to 92.2 µM;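 also: 0% = DMSO only and full inhibition = 92 µM tetraoctylammonium bromide; nearly all actives have a fitted effect of over 60% in size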
In short: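 Human lymphoblastoid cells, 2500/well in complete medium, were preincubated 5 hr at 37 C, then exposed to compounds for 40 hr at 37 C. Intracellular ATP was read by CellTiter-Glo luminescence after 30 min at room temperature; AC50 from Hill-equation fits.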

[14] = qHTS assay for small molecule agonists of retinoid X receptor alpha signaling (AID 588544; calls by dose curve;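 as to activation: 0% = DMSO basal wells and 100% = reference agonist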); conditions: HEK293T RXRa-UAS-bla, beta-lactamase reporter, 18 h; 530 nm emission
[15] = target: Retinoic acid receptor RXR-alpha (Homo sapiens) (UniProt P19793); experiment: as above; conditions: HEK293T RXRa-UAS-bla, beta-lactamase reporter, 18 h; series mostly up to 76.7 µM
[16] = qHTS assay for small molecule antagonists of retinoid X receptor alpha signaling (AID 588546; active = well fitted inhibition curve with a large enough effect in the signal ratio, with a control signal flat, not every such curve was filed as active; the % refers to the signal ratio;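 also: cells stimulated with 9-cis-retinoic acid as agonist; % is scaled to controls: 0 for no effect and ±100 for the full control effect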); conditions: HEK293T RXRa-UAS-bla, beta-lactamase ratio, antagonist mode; measured here: W530 green channel, cytotoxicity proxy
In short: (§1)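 Beta-lactamase reporter inhibition, read as CCF4 fluorescence ratio (ex 405, em 460/530 nm) after 2 h at RT. HEK293T UAS-bla cells, 2500/well, were stimulated with 9-cis-RA at 500 or 100 nM final alongside test compound for 18 h at 37 C.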

[17] = target: Retinoic acid receptor RXR-alpha (Homo sapiens) (UniProt P19793); experiment: as above; conditions: HEK293T RXRa-UAS-bla, beta-lactamase ratio, antagonist mode
In short: as §1

[18] = target: Tumor necrosis factor (Homo sapiens) (UniProt P01375); experiment: qHTS assay to identify small molecules that stimulate Tumor Necrosis Factor-alpha (TNF-alpha) secretion (AID 651757; active = well fitted curve in the direction sought with a large enough effect in the signal ratio; the % refers to the signal ratio; also: 0% is about no effect); conditions: Human cells, HTRF 665/615 ratio; series mostly up to 92.2 µM
In short: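 THP-1 cells were exposed to compounds for 17 hrs at 37 C, after which secreted TNF-alpha was measured by homogeneous HTRF (TR-FRET) using cryptate- and XL665-labeled anti-TNF-alpha antibodies, read after 3 hr at room temperature.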

[19] = qHTS assay for environmental chemicals that activate the Aryl hydrocarbon Receptor (AhR) signaling pathway (AID 651777); conditions: 1A2-DRE human hepatoma cells, luciferase, 24 h; activation: stronger effect = higher value; also: % of control where 0% means no effect; nearly all actives have a fitted effect of over 15% in size
In short: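 Induction of CYP1A2 transcription through AhR is detected by luciferase in 1A2-DRE hepatoma cells. Compounds or DMSO act for 24 hr at 37 C before a 30 min One-Glo step at room temperature.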

[20] = qHTS assay for small molecule agonists of the antioxidant response element (ARE) signaling pathway measured by Nrf2-dependant transcriptional activity (AID 720636; active = well fitted curve in the direction sought with a large enough effect in the repeat runs; an effect the other way counts as inactive or inconclusive;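 also: HepG2 cells with an ARE-driven luciferase reporter; % of control where 0% means no effect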); conditions: ARE-luc HepG2, Nrf2 luciferase reporter, 16 h; series mostly up to 92.4 µM
In short: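 We exposed ARE-luc HepG2 cells, seeded in assay medium with 1% dialyzed FBS and allowed 6 hr to adhere, to test compounds overnight (16 hr, 37 C) before measuring luciferase with ONE-Glo.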

Chain of Retinoic acid receptor RXR-alpha (Homo sapiens) (P19793 whole entry, looked up): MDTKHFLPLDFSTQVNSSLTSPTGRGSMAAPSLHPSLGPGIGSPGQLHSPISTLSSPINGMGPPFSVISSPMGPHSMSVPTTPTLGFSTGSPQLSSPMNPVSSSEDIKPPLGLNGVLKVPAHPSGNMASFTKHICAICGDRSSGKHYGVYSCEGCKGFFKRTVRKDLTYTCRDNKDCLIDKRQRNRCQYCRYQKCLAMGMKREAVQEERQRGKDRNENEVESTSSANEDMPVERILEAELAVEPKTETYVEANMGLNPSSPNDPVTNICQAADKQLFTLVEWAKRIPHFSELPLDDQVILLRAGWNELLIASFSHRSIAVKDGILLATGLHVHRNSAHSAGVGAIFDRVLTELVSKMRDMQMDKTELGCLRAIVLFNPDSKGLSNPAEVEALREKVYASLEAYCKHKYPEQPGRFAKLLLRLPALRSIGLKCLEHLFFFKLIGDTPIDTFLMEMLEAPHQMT
Chain of Cytochrome P450 3A4 (Homo sapiens) (P08684 whole entry, looked up): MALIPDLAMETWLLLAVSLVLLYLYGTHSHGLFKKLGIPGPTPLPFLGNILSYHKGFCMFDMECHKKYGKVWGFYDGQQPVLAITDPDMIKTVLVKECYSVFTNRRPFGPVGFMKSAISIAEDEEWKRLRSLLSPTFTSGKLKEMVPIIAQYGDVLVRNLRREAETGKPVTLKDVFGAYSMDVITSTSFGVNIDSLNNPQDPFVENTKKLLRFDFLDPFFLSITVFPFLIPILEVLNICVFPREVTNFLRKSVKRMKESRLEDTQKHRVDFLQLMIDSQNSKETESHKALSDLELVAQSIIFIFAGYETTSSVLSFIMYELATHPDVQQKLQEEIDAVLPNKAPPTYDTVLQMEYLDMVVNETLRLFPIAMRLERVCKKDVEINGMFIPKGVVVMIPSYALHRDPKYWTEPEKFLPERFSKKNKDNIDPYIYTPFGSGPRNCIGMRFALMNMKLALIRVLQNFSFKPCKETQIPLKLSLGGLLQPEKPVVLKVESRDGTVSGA
Chain of Tumor necrosis factor (Homo sapiens) (P01375 whole entry, looked up): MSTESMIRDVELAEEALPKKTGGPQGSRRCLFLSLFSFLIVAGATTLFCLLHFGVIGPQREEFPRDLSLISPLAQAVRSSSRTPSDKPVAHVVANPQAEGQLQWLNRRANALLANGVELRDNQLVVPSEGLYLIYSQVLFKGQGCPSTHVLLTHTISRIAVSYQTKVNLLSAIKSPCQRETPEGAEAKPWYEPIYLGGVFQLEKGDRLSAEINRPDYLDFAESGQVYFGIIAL

CC(=O)[O-].CC(=O)[O-].CC(=O)[O-].[Cr+3]
-2.43%: max response [16]
inactive: Potency [1] > 92 µM | Potency [2] > 92 µM | Potency [3] | Potency [4] | Potency [5] | outcome [6] | Potency [7] | Potency [8] | Potency [9] | Potency [10] | Potency [11] | Potency [12] | Potency [13] | outcome [15] | max response [17] 18.8% | outcome [18] | activation [19] -2.21% | Potency [20]
-6.52%: max response [14]

C[N+](=O)[O-]
-4.73%: max response [14]
-7.25%: max response [16]
inactive: Potency [1] > 92 µM | Potency [2] > 92 µM | Potency [3] | Potency [4] | Potency [5] | outcome [6] | Potency [7] | Potency [8] | Potency [9] | Potency [10] | Potency [11] | Potency [12] | Potency [13] | outcome [15] | max response [17] 4.36% | outcome [18] | activation [19] 0.25% | Potency [20]

c1ccoc1
-15.5%: max response [14]
inactive: Potency [1] > 92 µM | Potency [2] > 92 µM | Potency [3] | Potency [4] | Potency [5] | Potency [7] | Potency [8] | Potency [9] | Potency [10] | Potency [11] | Potency [12] | Potency [13] | outcome [15] | max response [17] -5.23% | outcome [18] | activation [19] -0.801% | Potency [20]
1%: max response [16]

Nc1ccccc1-c1ccccc1
14.6%: max response [14]
inactive: Potency [1] > 92 µM | Potency [2] > 92 µM | Potency [3] | Potency [4] | Potency [5] | outcome [6] | Potency [7] | Potency [8] | Potency [9] | Potency [10] | Potency [12] | Potency [13] | outcome [15] | max response [17] -19.9% | outcome [18] | activation [19] -0.114% | Potency [20]
-0.398%: max response [16]

N#CCBr
1.14%: max response [16]
inactive: Potency [1] > 92 µM | Potency [2] > 92 µM | Potency [3] | Potency [4] | Potency [5] | outcome [6] | Potency [7] | Potency [8] | Potency [9] | Potency [10] | Potency [11] | Potency [12] | Potency [13] | outcome [15] | max response [17] -1.67% | outcome [18] | activation [19] 13.7% | Potency [20]
-6.36%: max response [14]

CC[N+](=O)[O-]
-9.1%: max response [14]
inactive: Potency [1] > 92 µM | Potency [2] > 92 µM | Potency [3] | Potency [4] | Potency [5] | outcome [6] | Potency [7] | Potency [8] | Potency [9] | Potency [10] | Potency [11] | Potency [12] | Potency [13] | outcome [15] | max response [17] 5.74% | outcome [18] | activation [19] -0.343% | Potency [20]
-3.61%: max response [16]

CCBr
inactive: Potency [1] > 92 µM | Potency [2] > 92 µM | Potency [3] | Potency [4] | Potency [5] | outcome [6] | Potency [7] | Potency [8] | Potency [9] | Potency [10] | Potency [11] | Potency [12] | Potency [13] | outcome [15] | max response [17] 2.77% | outcome [18]
-3.72%: max response [14]
-5.59%: max response [16]

Oc1cc(Cl)c(Cl)c(Cl)c1Cl
inactive: outcome [6] | Potency [9] | Potency [10] | Potency [12] | Potency [13] | activation [19] 4.37% | Potency [20]

CCOC(=O)CC(SP(=O)(OC)OC)C(=O)OCC (stereo unspecified)
9.41% and -5.43%: max response [14]
7.78% and 5.62%: max response [16]
inactive: Potency [1] > 92 µM | Potency [2] > 92 µM | Potency [3] | Potency [4] | outcome [6] | Potency [8] | Potency [9] | Potency [10] | Potency [11] | Potency [12] | Potency [13] | outcome [15] | max response [17] -24.2% and 2.64% | outcome [18] | activation [19] 1.9% and 4.95% | Potency [20]

ClCCOCOCCCl
-19.5%: max response [14]
-0.61%: max response [16]
inactive: Potency [1] > 92 µM | Potency [2] > 92 µM | Potency [3] | Potency [4] | Potency [5] | outcome [6] | Potency [7] | Potency [8] | Potency [9] | Potency [10] | Potency [11] | Potency [12] | Potency [13] | outcome [15] | max response [17] -0.285% | outcome [18] | activation [19] 0.193% | Potency [20]
